In PubChem BioAssay:
Active and inactive are the calls of the source. Cut-off read from the data, not from the text of the source, unless noted: active = inhibition above about 44%; inactive = the rest.

target: Steroidogenic factor 1 (Homo sapiens) (UniProt Q13285); test: inverse agonism at SF1 nuclear receptor – cell-based, luminescence, high throughput, counter-screen for LRH-1 inverse agonist project (AID 651614); details: cell-based SF1 luciferase reporter, at 3.6 µM, active compounds read high;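 note: cells cotransfected with StAR promoter reporter and SF1 expression vector; 0% = vehicle on cells with receptor and 100% = vehicle on cells lacking receptor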
Sequence (Q13285 whole entry, looked up): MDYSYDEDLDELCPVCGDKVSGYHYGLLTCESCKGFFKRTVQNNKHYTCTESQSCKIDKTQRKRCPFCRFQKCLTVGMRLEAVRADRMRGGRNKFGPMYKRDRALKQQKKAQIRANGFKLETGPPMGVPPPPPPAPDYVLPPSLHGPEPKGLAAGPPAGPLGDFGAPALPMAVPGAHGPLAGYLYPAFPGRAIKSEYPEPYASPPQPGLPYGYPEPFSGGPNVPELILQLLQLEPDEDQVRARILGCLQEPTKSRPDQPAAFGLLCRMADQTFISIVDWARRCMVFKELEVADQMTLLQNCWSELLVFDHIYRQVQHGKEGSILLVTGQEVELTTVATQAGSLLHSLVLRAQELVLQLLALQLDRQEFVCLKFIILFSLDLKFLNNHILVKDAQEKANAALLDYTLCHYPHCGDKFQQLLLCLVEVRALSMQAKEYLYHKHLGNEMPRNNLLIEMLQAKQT

| Structure (SMILES) | inhibition |
| --- | --- |
| COc1ccc(-c2cc(NC=O)c3ncc(-c4ccc(C(C)=O)cc4)n3c2)cn1 | 59% (active) |
| O=C(Cc1ccc(Cl)cc1Cl)Nc1ccncc1 | 72.9% (active) |
| c1ccc(Oc2nc(-c3cccnc3)nc3ccccc23)cc1 | 53.3% (active) |
| Cc1cc(O)c(NC(=O)c2cc([N+](=O)[O-])ccc2Cl)cc1C | 58.8% (active) |
| Cc1cc(C)n(-c2nc(Nc3ccccc3C(F)(F)F)nc(-n3nc(C)cc3C)n2)n1 | 24.5% (inactive) |
| COc1cccc(C2c3cc4c(cc3OC(N3CCOCC3)C2C)OCO4)c1O (stereo not drawn) | 45.3% (active) |
| c1ccc(-n2nnnc2-c2cccc3ccccc23)cc1 | 62.6% (active) |
| COc1cc(-c2noc(C)c2/C=C/c2ccc(N)cc2)cc(OC)c1OC | 55.2% (active) |
| COc1ccccc1-n1c(SCC(=O)Nc2ccc(F)cc2)nc2c(c1=O)SCC2 | 55.9% (active) |
| O=C(Cn1cc(COc2ccc(C(=O)c3ccccc3)cc2)nn1)c1ccc(O)cc1 | 57% (active) |
| Cc1ccc(S(=O)(=O)N2CCc3ccccc3CC2)cc1 | 56.7% (active) |
| CCCNC(=O)c1sc2c(c1C(=O)Nc1ccccn1)CCCC2 | 42.7% (active) |
| COc1ccc(CNC(=O)c2sc(=O)n(Cc3ccc(-c4ccccc4)cc3)c2C)cc1OC | 42.5% (inactive) |
| c1ccc(-c2nc(NCC3CCCO3)c3oc4ccccc4c3n2)cc1 (stereo not drawn) | 39.8% (inactive) |
| CCOC(=O)CC1CCCCN1C(=O)c1cc(COc2cccc3cnccc23)on1 (stereo not drawn) | 62.1% (active) |
| CCCc1cc(=O)oc2cc(C)cc(OCC(=O)NC3CC3)c12 | 62.1% (active) |
| COc1ccc(N2CCN(C(=O)CN3C(=O)NC4(CCCCCC4)C3=O)CC2)cc1 | 43.3% (active) |
| CC(C)C(=O)N1CCN(c2ccccc2NC(=O)c2ccc([N+](=O)[O-])o2)CC1 | 42.2% (inactive) |
| CN(C)c1ccc(C=c2c3ccccc3n3c2c2ccccc2[n+]3C)cc1 | 90.7% (active) |
| CC(=O)c1ccsc1-c1c(C)cc2oc(=O)cc(-c3ccccc3)c2c1C | 54.4% (active) |

| Structure (SMILES) | inhibition |
| --- | --- |
| O=C1CCCN2N=C(SCC(=O)Nc3ccc(Br)cc3)SC2=N1 | 48.8% (active) |
| COc1ccc(NC(=O)COc2cccc3c2CCN(C)C3=O)c(OC)c1 | 61.6% (active) |
| Cc1ccc(-c2csc(NC(=O)c3ccc([N+](=O)[O-])o3)n2)cc1 | 54.4% (active) |
| COc1ccccc1N1CCN(C(=O)C2c3ccccc3Oc3ccccc32)CC1 | 33.4% (inactive) |
| COCCn1c(SCC(=O)Nc2ccc(NC(C)=O)cc2)nc2ccccc2c1=O | 52% (active) |
| O=C(COC(=O)C1CC1)NCCc1ccc(Cl)cc1 | 39.1% (inactive) |
| COc1ccc(S(=O)(=O)N2CCOCC2)cc1N=Nc1sc(N)nc1-c1ccccc1 | 66.3% (active) |
| C[C@H](CO)N1C[C@H](C)[C@H](CN(C)Cc2ccncc2)Oc2cc(-c3ccccc3F)ccc2S1(=O)=O | 64.6% (active) |
| CCCc1cc(=O)oc2cc(OCC(=O)NCc3ccccn3)ccc12 | 59.1% (active) |
| CC(=O)Nc1ccc(NC(=O)CSc2ccc(-c3ccco3)nn2)cc1 | 44.7% (active) |
| Oc1[nH]c2ccccc2c1N=NC(=S)N1CCOCC1 | 80% (active) |
| COc1ccc(CC(N)c2csc(Nc3ncccn3)n2)cc1 (stereo not drawn) | 33.1% (inactive) |
| Cc1cc(-n2c(C)cc(C(=O)CSc3ncnc4ccccc34)c2C)no1 | 61.3% (active) |
| COc1ccc(S(=O)(=O)N2CCCN(CC(=O)Nc3ccc(OC)c(Cl)c3)CC2)cc1 | 57.7% (active) |
| COc1cc2c(=O)[nH]c3cc([N+](=O)[O-])ccc3c2cc1[N+](=O)[O-] | 56.6% (active) |
| O=C(Nc1ccc(N2CCN(Cc3ccccc3F)CC2)cc1)c1ccc([N+](=O)[O-])o1 | 73.9% (active) |
| Cc1ccc(Cn2cnc3ccccc32)cc1C | 32.6% (inactive) |
| COc1ccc(N2CC(C(=O)N/N=C/c3ccc(C)cc3)CC2=O)cc1 (stereo not drawn) | 29.4% (inactive) |
| O=C(CCl)Nc1cccc(Oc2cnccn2)c1 | 64.9% (active) |

system: not listed separately; test: compounds suppressing VP16-driven luciferase signal – cell-based, luminescence, high throughput, counter-screen for LRH-1 inverse agonist project (AID 651615; in the data active = inhibition above about 33%); details: Gal4-VP16 luciferase reporter cells, at 3.6 µM, active compounds read high

| Structure (SMILES) | inhibition |
| --- | --- |
| COc1ccc(-c2cc(NC=O)c3ncc(-c4ccc(C(C)=O)cc4)n3c2)cn1 | -15.1% (inactive) |
| O=C(Cc1ccc(Cl)cc1Cl)Nc1ccncc1 | 48.6% (active) |
| c1ccc(Oc2nc(-c3cccnc3)nc3ccccc23)cc1 | 1.32% (inactive) |
| Cc1cc(O)c(NC(=O)c2cc([N+](=O)[O-])ccc2Cl)cc1C | -8.66% (inactive) |
| Cc1cc(C)n(-c2nc(Nc3ccccc3C(F)(F)F)nc(-n3nc(C)cc3C)n2)n1 | -0.49% (inactive) |
| COc1cccc(C2c3cc4c(cc3OC(N3CCOCC3)C2C)OCO4)c1O (stereo not drawn) | 21.4% (inactive) |
| c1ccc(-n2nnnc2-c2cccc3ccccc23)cc1 | 23% (inactive) |
| COc1cc(-c2noc(C)c2/C=C/c2ccc(N)cc2)cc(OC)c1OC | -29.3% (inactive) |
| COc1ccccc1-n1c(SCC(=O)Nc2ccc(F)cc2)nc2c(c1=O)SCC2 | -9% (inactive) |
| O=C(Cn1cc(COc2ccc(C(=O)c3ccccc3)cc2)nn1)c1ccc(O)cc1 | 59.6% (active) |
| Cc1ccc(S(=O)(=O)N2CCc3ccccc3CC2)cc1 | 53.9% (active) |
| CCCNC(=O)c1sc2c(c1C(=O)Nc1ccccn1)CCCC2 | 14.3% (inactive) |
| COc1ccc(CNC(=O)c2sc(=O)n(Cc3ccc(-c4ccccc4)cc3)c2C)cc1OC | 31.6% (active) |
| c1ccc(-c2nc(NCC3CCCO3)c3oc4ccccc4c3n2)cc1 (stereo not drawn) | -17.1% (inactive) |
| CCOC(=O)CC1CCCCN1C(=O)c1cc(COc2cccc3cnccc23)on1 (stereo not drawn) | 61.4% (active) |
| CCCc1cc(=O)oc2cc(C)cc(OCC(=O)NC3CC3)c12 | -6.08% (inactive) |
| COc1ccc(N2CCN(C(=O)CN3C(=O)NC4(CCCCCC4)C3=O)CC2)cc1 | -4.03% (inactive) |
| CC(C)C(=O)N1CCN(c2ccccc2NC(=O)c2ccc([N+](=O)[O-])o2)CC1 | 25% (inactive) |
| CN(C)c1ccc(C=c2c3ccccc3n3c2c2ccccc2[n+]3C)cc1 | 91.7% (active) |
| CC(=O)c1ccsc1-c1c(C)cc2oc(=O)cc(-c3ccccc3)c2c1C | -0.37% (inactive) |

| Structure (SMILES) | inhibition |
| --- | --- |
| O=C1CCCN2N=C(SCC(=O)Nc3ccc(Br)cc3)SC2=N1 | -7.91% (inactive) |
| COc1ccc(NC(=O)COc2cccc3c2CCN(C)C3=O)c(OC)c1 | -23.8% (inactive) |
| Cc1ccc(-c2csc(NC(=O)c3ccc([N+](=O)[O-])o3)n2)cc1 | -19.4% (inactive) |
| COc1ccccc1N1CCN(C(=O)C2c3ccccc3Oc3ccccc32)CC1 | 39.4% (active) |
| COCCn1c(SCC(=O)Nc2ccc(NC(C)=O)cc2)nc2ccccc2c1=O | 2.35% (inactive) |
| O=C(COC(=O)C1CC1)NCCc1ccc(Cl)cc1 | -2.95% (inactive) |
| COc1ccc(S(=O)(=O)N2CCOCC2)cc1N=Nc1sc(N)nc1-c1ccccc1 | -3.07% (inactive) |
| C[C@H](CO)N1C[C@H](C)[C@H](CN(C)Cc2ccncc2)Oc2cc(-c3ccccc3F)ccc2S1(=O)=O | 11.1% (inactive) |
| CCCc1cc(=O)oc2cc(OCC(=O)NCc3ccccn3)ccc12 | -9.39% (inactive) |
| CC(=O)Nc1ccc(NC(=O)CSc2ccc(-c3ccco3)nn2)cc1 | -18.3% (inactive) |
| Oc1[nH]c2ccccc2c1N=NC(=S)N1CCOCC1 | 55.2% (active) |
| COc1ccc(CC(N)c2csc(Nc3ncccn3)n2)cc1 (stereo not drawn) | 15.5% (inactive) |
| Cc1cc(-n2c(C)cc(C(=O)CSc3ncnc4ccccc34)c2C)no1 | 36.9% (active) |
| COc1ccc(S(=O)(=O)N2CCCN(CC(=O)Nc3ccc(OC)c(Cl)c3)CC2)cc1 | -5.36% (inactive) |
| COc1cc2c(=O)[nH]c3cc([N+](=O)[O-])ccc3c2cc1[N+](=O)[O-] | -22.2% (inactive) |
| O=C(Nc1ccc(N2CCN(Cc3ccccc3F)CC2)cc1)c1ccc([N+](=O)[O-])o1 | 32.6% (active) |
| Cc1ccc(Cn2cnc3ccccc32)cc1C | 7.91% (inactive) |
| COc1ccc(N2CC(C(=O)N/N=C/c3ccc(C)cc3)CC2=O)cc1 (stereo not drawn) | 19.5% (inactive) |
| O=C(CCl)Nc1cccc(Oc2cnccn2)c1 | -26.5% (inactive) |
